Reference: the supplement of paper PMC7261846
± gives the uncertainty stated by the source.

These compounds were tested on Candida albicans SNY425 biofilm (assay: biofilm OD600 with compound plus antifungal (OD600 (absorbance)); higher = more biofilm remaining). Details: assay detail: sustained inhibition (compound + antifungal during 90-min adherence and 24-h growth).

SMILES	biofilm OD600
CC(C)C[C@H](NC(=O)N[C@H](C(=O)N[C@@H](CCC(N)=O)C(=O)N[C@@H](C)C=O)[C@@H]1CCNC(=N)N1)C(=O)O [Elastatinal] + CC[C@H](C)C[C@H](C)CCCCCCCCC(=O)N[C@H]1C[C@@H](O)[C@@H](NCCN)NC(=O)[C@@H]2[C@@H](O)CCN2C(=O)[C@H]([C@H](O)CCN)NC(=O)[C@H]([C@H](O)[C@@H](O)c2ccc(O)cc2)NC(=O)[C@@H]2C[C@@H](O)CN2C(=O)[C@H]([C@@H](C)O)NC1=O [caspofungin] (first compound 12.5 µM)	0.189 ± 0.011
CSCCC(C=O)NC(=O)C(CC(C)C)NC(=O)[C@H](CC(C)C)NC(C)=O (some centres undefined) [Calpain Inhibitor II (ALLM)] + OC(Cn1cncn1)(Cn1cncn1)c1ccc(F)cc1F [fluconazole] (first compound 12.5 µM)	0.146 ± 0.0052
COC(=O)N[C@H](C(=O)N[C@@H](Cc1ccccc1)[C@@H](O)CN(Cc1ccc(-c2ccccn2)cc1)NC(=O)[C@@H](NC(=O)OC)C(C)(C)C)C(C)(C)C [atazanavir] + CC[C@H](C)C[C@H](C)CCCCCCCCC(=O)N[C@H]1C[C@@H](O)[C@@H](NCCN)NC(=O)[C@@H]2[C@@H](O)CCN2C(=O)[C@H]([C@H](O)CCN)NC(=O)[C@H]([C@H](O)[C@@H](O)c2ccc(O)cc2)NC(=O)[C@@H]2C[C@@H](O)CN2C(=O)[C@H]([C@@H](C)O)NC1=O [caspofungin] (first compound 12.5 µM)	0.201 ± 0.013
NCC1CCC(C(=O)N[C@@H](Cc2ccccc2)C(=O)Nc2ccc(CC(=O)O)cc2)CC1 (some centres undefined) + C[C@@H]1[C@H](O)[C@@H](C)/C=C/C=C/C=C/C=C/C=C/C=C/C=C/[C@H](O[C@@H]2O[C@H](C)[C@@H](O)[C@H](N)[C@@H]2O)C[C@@H]2O[C@](O)(C[C@@H](O)C[C@@H](O)[C@H](O)CC[C@@H](O)C[C@@H](O)CC(=O)O[C@H]1C)C[C@H](O)[C@H]2C(=O)O [amphotericin B] (first compound 12.5 µM)	0.182 ± 0.017
